ROS inducer: ROS inducers in U2OS cancer cells, primary screen, cell-based, H2DCF-DA fluorescence; U2OS ROS induction; 46,000 tested, 2% active; ROS induction (% of piperlongumine), % at 10 µM; AID 624156, 2012; in the data active = ROS induction above about 79%, passing the limit was not always enough;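 note: 0% = DMSO vehicle median and 100% = reference compound median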
The depositor's hits bear a star. The sample as a whole holds a higher share of hits than the screen did.

How did O=c1cc(-c2ccccc2)n(-c2ccccc2)cn1 do in these assays?
ROS inducer: 4.2

How did CCCCc1c(C)c(C#N)c2nc3ccccc3n2c1NCCN1CCOCC1 do in these assays?
ROS inducer: 95.7*

What do the screens show for `C=CCc1c(C)c(C#N)c2nc3ccccc3n2c1NCCc1ccc(OC)c(OC)c1`?
ROS inducer: 133.0*

How did C[C@H](CO)N1C[C@H](C)[C@H](CN(C)C(=O)Nc2cccc3ccccc23)Oc2ncc(-c3cccc(F)c3)cc2C1=O do in these assays?
ROS inducer: 60.4

How did C=CCN1C(=O)[C@]2(O[C@H](CCO)[C@@H]([Si](C)(C)c3ccc(OC)cc3)[C@@H]2C)c2cc(N3CCC3=O)ccc21 do in these assays?
ROS inducer: 20.6

What do the screens show for `Cc1ccc(-c2cc(C(F)F)n3ncc(C(=O)NCCN4CCOCC4)c3n2)cc1`?
ROS inducer: 27.3

Results for O=C(O)c1[nH]c2ccccc2c1CNCc1ccccc1 ?
ROS inducer: 4.2

What do the screens show for `C[C@@H]1CN([C@H](C)CO)C(=O)Cc2cc(NS(=O)(=O)c3cn(C)cn3)ccc2O[C@H]1CN(C)C(=O)Nc1cccc2ccccc12`?
ROS inducer: 7.7

Results for C[C@@H]1CN([C@@H](C)CO)C(=O)c2cc(NC(=O)NC3CCCCC3)ccc2O[C@H]1CN(C)Cc1ccc(-c2ccccc2)cc1 ?
ROS inducer: 10.0

What do the screens show for `C=CCn1c(SCC(C)C)nc2sc3c(c2c1=O)CC(C)(C)OC3`?
ROS inducer: 18.3

What do the screens show for `CN1CCN(NC(=O)CCN2C(=O)/C(=C\c3ccccc3)SC2=S)CC1`?
ROS inducer: 4.1

Results for C=CCN(c1ccccc1)S(=O)(=O)c1ccc(F)c(C(=O)Nc2ccc(C(C)C)cc2)c1 ?
ROS inducer: 6.1

Results for COc1cc(NC(=O)Cn2nnc(-c3ccccc3Cl)n2)cc(OC)c1OC ?
ROS inducer: 0.9

What do the screens show for `COc1ccc(/C=C2\SC(=S)N(CCCC(=O)O)C2=O)cc1OC`?
ROS inducer: 137.6*

How did C[C@H](CO)N1C[C@H](C)[C@H](CN(C)Cc2ccc(Oc3ccccc3)cc2)Oc2c(NC(=O)C3CCCCC3)cccc2C1=O do in these assays?
ROS inducer: 25.5

Results for C[C@H](CO)N1C[C@H](C)[C@H](CN(C)C(=O)Nc2cccc3ccccc23)Oc2ccc(NS(=O)(=O)c3ccccc3)cc2CC1=O ?
ROS inducer: -1.1

What do the screens show for `C[C@H]1CN([C@@H](C)CO)C(=O)Cc2cc(NS(=O)(=O)c3cn(C)cn3)ccc2O[C@H]1CN(C)Cc1ccccc1`?
ROS inducer: -4.5

What do the screens show for `COc1ccc([Si](C)(C)[C@H]2[C@H](CCO)O[C@@]3(C(=O)N(Cc4ccccc4)c4ccc(NC(C)=O)cc43)[C@@H]2C)cc1`?
ROS inducer: 45.8

How did C[C@@H]1CN([C@@H](C)CO)C(=O)c2cccc(NC(=O)c3ccc(-c4nccs4)cc3)c2O[C@@H]1CN(C)Cc1ccc(Oc2ccccc2)cc1 do in these assays?
ROS inducer: 29.7

Results for C[C@H]1CN([C@@H](C)CO)C(=O)Cc2cc(NS(=O)(=O)c3cn(C)cn3)ccc2O[C@H]1CN(C)Cc1ccc(-c2ccccc2)cc1 ?
ROS inducer: 94.6*

How did C[C@@H]1CN([C@H](C)CO)C(=O)Cc2cc(NS(=O)(=O)c3cn(C)cn3)ccc2O[C@H]1CN(C)Cc1ccc(-c2ccccc2)cc1 do in these assays?
ROS inducer: 33.4

Results for COc1ccc(-c2cc(C(F)F)n3ncc(C(=O)Nc4cccc(NC(C)=O)c4)c3n2)cc1 ?
ROS inducer: 155.1*

Results for Oc1ccccc1-c1cc(-c2ccccc2O)nc(-c2ccccc2)n1 ?
ROS inducer: 1.7

What do the screens show for `COc1ccccc1Cn1c(=S)[nH]c2cc(C(=O)N3CCC4(CC3)OCCO4)ccc2c1=O`?
ROS inducer: 7.9

What do the screens show for `COC(=O)C1=C(C)NC(=O)NC1c1ccccc1OCC(=O)Nc1ccc(C)cc1` (stereo unspecified)?
ROS inducer: 0.1

What do the screens show for `COc1ccc(NC(=O)Nc2cccc3c2O[C@H](CN(C)Cc2ccc(Oc4ccccc4)cc2)[C@H](C)CN([C@@H](C)CO)C3=O)cc1`?
ROS inducer: 88.6*

What do the screens show for `COc1cc(OC)cc(-c2nnc(SCc3cccc(C(=O)O)c3)o2)c1`?
ROS inducer: 23.0

How did O=C1C2C3C=CC(C3)C2C(=O)N1Cc1ccccc1Cl (stereo unspecified) do in these assays?
ROS inducer: -3.5

Results for C=C1C(=O)O[C@@H]2[C@H]3O[C@]3(C)CCC=C(C)CC[C@@H]12 ?
ROS inducer: 101.1*

What do the screens show for `CCOc1ccc2c(c1)sc(=NC(=O)CCOc1ccccc1)n2C`?
ROS inducer: 2.5

Results for C[C@@H]1CN([C@@H](C)CO)C(=O)Cc2cc(NC(=O)Nc3ccc4c(c3)OCO4)ccc2O[C@@H]1CN(C)C ?
ROS inducer: 99.3*

What do the screens show for `C[C@@H]1CN([C@H](C)CO)C(=O)Cc2cc(NC(=O)Nc3ccc4c(c3)OCO4)ccc2O[C@@H]1CN(C)C`?
ROS inducer: -2.0

How did S=C(NCCc1ccccc1)NCCc1c[nH]c2ccccc12 do in these assays?
ROS inducer: 0.6

How did C[C@@H]1CCCCO[C@@H](CN(C)S(C)(=O)=O)[C@@H](C)CN([C@H](C)CO)C(=O)c2cc(NC(=O)Cc3ccccc3)ccc2O1 do in these assays?
ROS inducer: 84.0*

Results for CCCCC(=O)N1c2ccccc2NC2=C(C(=O)CCC2)C1c1ccccc1 (stereo unspecified) ?
ROS inducer: -3.9

How did Cn1nnc(N2C(=O)C(=O)C(C(=O)c3ccco3)C2c2ccccc2)n1 (stereo unspecified) do in these assays?
ROS inducer: -11.2

What do the screens show for `CCOC(=O)C1=C(c2ccc(OC)cc2)NC(=O)NC1c1ccc(OC)cc1` (stereo unspecified)?
ROS inducer: -13.5

Results for COc1ccccc1NC(=O)CSc1ncn(-c2ccccc2)n1 ?
ROS inducer: 0.5

Results for CCOC(=O)c1cc(-c2ccnn2S(=O)(=O)c2cccc(C(F)(F)F)c2)on1 ?
ROS inducer: 183.9*

Results for CCCCn1c(SCC)nc2sc3c(c2c1=O)CCCC3 ?
ROS inducer: 6.9

How did COc1ccc(C(=O)N(c2ccc(OC)cc2)S(=O)(=O)c2ccc(C)cc2)cc1 do in these assays?
ROS inducer: 1.0

Results for C[C@@H]1CN([C@@H](C)CO)C(=O)c2cc(NC(=O)C3CC3)ccc2O[C@@H]1CN(C)Cc1ccc(Oc2ccccc2)cc1 ?
ROS inducer: -3.6

What do the screens show for `CC(C)(C)c1cn2c3ccccc3nc2n1CCNC1CCCCC1`?
ROS inducer: 28.1

What do the screens show for `COc1ccc(CCNC(=O)c2ccc3c(=O)n(CCC4=CCCCC4)c(=S)[nH]c3c2)cc1OC`?
ROS inducer: 95.6*

How did O=S(=O)(NCCOC12CC3CC(CC(C3)C1)C2)c1cc(Cl)ccc1Cl do in these assays?
ROS inducer: 3.7
